High-throughput results (PubChem BioAssay)
Mcl1-Noxa inh: disrupts binding of human Mcl-1 to Noxa peptide; Q07820; TR-FRET Mcl-1/Noxa peptide binding, 2 h; inhibition, % at 21.7 µM; actives 1.5% (n = 220,000); AID 1022;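 active = compounds that cut the protein-peptide binding signal by more than 50% relative to plate controls in a single-dose test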;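 also: His-tagged Mcl-1 with rhodamine Noxa BH3 peptide and terbium anti-His antibody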
Target sequence (Q07820 whole entry, looked up): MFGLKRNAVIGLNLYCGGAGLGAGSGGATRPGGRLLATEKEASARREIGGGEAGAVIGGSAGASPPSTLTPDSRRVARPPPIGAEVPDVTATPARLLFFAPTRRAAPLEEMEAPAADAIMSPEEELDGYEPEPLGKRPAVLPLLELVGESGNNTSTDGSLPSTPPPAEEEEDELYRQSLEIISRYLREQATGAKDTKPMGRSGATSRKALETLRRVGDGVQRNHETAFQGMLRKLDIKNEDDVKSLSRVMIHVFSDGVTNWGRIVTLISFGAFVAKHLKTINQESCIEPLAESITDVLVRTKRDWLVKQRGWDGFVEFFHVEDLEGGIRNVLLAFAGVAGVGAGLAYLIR
eIF4E 4G PPI: eIF4E/eIF4G interaction inhibition in translation initiation; P63073+Q04637; TR-FRET eIF4E-eIF4GI(517-606) binding, 2 h; inhibition, % at 21.7 µM; actives 0.37% (n = 220,000); AID 782
Mcl-1 Bim block: disrupts Bim peptide binding to human Mcl-1. AID 1009. Bead-based flow cytometry, Bim peptide-Mcl-1 binding. actives 0.1% (n = 190,000). inhibition, % at 10 µM; in the data active = inhibition above about 40%
Mcl1 Bid PPI: disrupts binding of human Mcl-1 to Bid peptide; AID 1021; inhibition, % at 21.7 µM; Q07820; TR-FRET Mcl-1/Bid-Dy647 peptide binding, 1536-well; actives 0.97% (n = 220,000);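 active = compounds that cut the binding signal by more than half at the single screening dose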;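 also: His-tagged Mcl-1 with europium anti-His antibody binding Bid BH3 peptide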
p47phox inh: inhibitors of human p47phox binding | P14598 | p47phox/p22phox peptide binding, fluorescence polarization, 2 h | inhibition, % at 24.7 µM | actives 0.53% (n = 220,000) | AID 1274
14-3-3 Bad PPI: disrupts binding of bovine 14-3-3 zeta to phospho-Bad peptide; P63103; TR-FRET 14-3-3zeta/Dy647-pBad peptide displacement, 1 h; inhibition, % at 21.7 µM; actives 0.71% (n = 220,000); AID 781;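 active = inhibition above about 70%, limit read from the data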
Target sequence (P63103 whole entry, looked up): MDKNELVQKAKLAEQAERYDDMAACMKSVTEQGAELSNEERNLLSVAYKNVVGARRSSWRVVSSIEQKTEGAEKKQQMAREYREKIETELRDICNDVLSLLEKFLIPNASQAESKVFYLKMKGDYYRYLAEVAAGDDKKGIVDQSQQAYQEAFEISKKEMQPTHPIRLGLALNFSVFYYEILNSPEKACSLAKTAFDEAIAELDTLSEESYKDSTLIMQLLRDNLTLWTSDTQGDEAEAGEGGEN
Of the large screens only hits and unclear results are named; the others gave an inactive call; [ ] = remark or other dose. A selection: hits, their analogues and other compounds. The true share with any hit is near 3.4%.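 The calls were made as follows, unless noted: active = inhibition above about 30% (limit read from the data); inactive = the rest.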

O=C(NCc1ccco1)/C(=C/c1cccnc1)NC(=O)c1cccc(Br)c1	14-3-3 Bad PPI 77.1[fluorescence artefact?]
Oc1cccc(NC(=S)Nc2ccccc2)c1	14-3-3 Bad PPI 99 (no result: Mcl-1 Bim block)
COc1ccccc1/C=C/C(=O)Nc1cccc(S(=O)(=O)NC2=NCCCCC2)c1	none
CCS(=O)(=O)NCc1ccc2c(c1)cc(C)n2C	Mcl1 Bid PPI 69.8
CN1CCN(CCCCOc2ccccc2C=O)CC1	Mcl1 Bid PPI 55.8
Cc1ccsc1/C=N/N1CCN(Cc2ccccc2)CC1	none
Cc1noc(C)c1COC(=O)[C@H](C)NS(=O)(=O)c1ccc(Cl)c(Cl)c1	none
CCOc1ccc(NC(=O)c2cc(F)c(F)cc2Cl)cc1OCC	none
CCNc1nc(CC)nc2c1oc1ccccc12	none
CCOC(=O)C1CCCN(Cc2ccc3c(c2)OCO3)C1 (stereo not given)	14-3-3 Bad PPI 75
CCN(CC)C(=S)SCC(=O)Nc1ncc2c(n1)CCCC2=O	none (no result: Mcl-1 Bim block)
O=C(/C=N/O)Nc1cccnc1	none
CCOC(=O)c1c(CSc2nc(C)cc(C)c2C#N)n(C)c2cc(Br)c(OC(C)=O)cc12	none
CC(=O)c1c(N=CN(C)C)nc(C)nc1-c1ccccc1	Mcl1 Bid PPI 89
CCOC(=O)N1CCN(c2c(NCCc3ccccc3)c(=O)c2=O)CC1	none
Nc1ccc(N2CCN(c3ccc(F)cc3)CC2)cc1	Mcl1-Noxa inh 61
CCc1cc2ccc(C)cc2nc1SCC(=O)Nc1cc(C)on1	none
O=C(COc1cc(O)c2c(=O)cc(-c3ccccc3)oc2c1)c1ccc(F)cc1	p47phox inh 32
OCCC1CN(Cc2ccccc2-c2ccco2)CCN1C1CCCC1 (stereo not given)	none
O=[N+]([O-])c1ccc(-c2cn(-c3ccc(Cl)cc3)c(=S)[nH]2)cc1	Mcl1-Noxa inh 90, Mcl1 Bid PPI 68
Cc1cc(NC(=O)c2coc(=O)c(Br)c2)ccc1C(C)C	p47phox inh 37 (no result: Mcl-1 Bim block)
CC1CCc2c(sc3ncnc(NCCN4CCOCC4)c23)C1 (stereo not given)	eIF4E 4G PPI 50.5 (no result: Mcl-1 Bim block)
Cc1cc(C(=O)N2CCN(C/C=C/c3ccccc3)CC2)cs1	p47phox inh 54
CC(C)OC(=O)c1cccnc1N1CCN(c2cccc(Cl)c2)CC1	none
Cc1cc(C)c(S(=O)(=O)Nc2cc(SCC(=O)O)c(O)c3ccccc23)cc1C	Mcl1-Noxa inh 82
CC(C)CC(=O)N1CCN(Cc2cccc(F)c2)CC1	eIF4E 4G PPI 72, 14-3-3 Bad PPI 79
CN1CCN(NC(=S)Nc2ccc(Oc3ccccc3)cc2)CC1	none
CCOC(=O)c1c(N)sc(C(N)=O)c1C	none
COc1cc([N+](=O)[O-])c2ncsc2c1	none
Cc1n[nH]c(=S)c2nn(-c3ccccc3)c(C)c12	Mcl1 Bid PPI 70
COc1cc(C(=O)NNC(=O)c2ccc(NC(=O)C(C)(C)C)cc2)cc(OC)c1OC	none
CCN(CC)C1=CC2=CC(=C(C#N)C#N)CCC2CC1 (stereo not given)	p47phox inh 62.1
COc1ccc(C(C(=O)NCC2CCCO2)N(C(=O)CNC(=O)c2cccs2)c2ccc(C(C)=O)cc2)cc1OC (stereo not given)	none
O=C(c1ccco1)N1CCN(C(=O)c2cc(-c3ccccc3)nc3ccccc23)CC1	none
COc1ccc(NC(=S)NCCSc2ccc(Cl)cc2)c(OC)c1	none
CC(C)NC(=O)C1CCN(C2CCN(Cc3ccc4cccc(F)c4n3)CC2)CC1	none
OCCN(Cc1ccccc1)Cc1ccc(Cl)cc1Cl	14-3-3 Bad PPI 87.2
CCOC(=O)C1=C(O)/C(=C/c2cc(OC)c(O)c(OC)c2)SC1=Nc1ccc(OC)cc1	Mcl1-Noxa inh 74.6
COc1ccc(OC)c(NC(=O)C2C3CCC(O3)C2C(=O)O)c1 (stereo not given)	p47phox inh 53
CCc1cc2c(=O)c(-c3nc4ccccc4n3C)c(COCC(=O)O)oc2cc1O	none
COc1ccc(NC(=O)/C(C#N)=C/c2ccc(Br)o2)cc1	Mcl1-Noxa inh 57.6
COc1cccc2sc(/N=C/N(C)C)nc12	Mcl1 Bid PPI 55.6 (no result: Mcl-1 Bim block)
O=C(NCCN1CCN(c2ccccc2)CC1)c1ccc2c(c1)[nH]c(=S)n1c3ccccc3nc21	Mcl1-Noxa inh 51
O=C(Cn1nnc(-c2ccccc2NC(=O)c2cccs2)n1)Nc1ccccc1	Mcl1 Bid PPI 87
N#CC(C#N)=C1C=CC=CN1/C(=C\c1ccccc1Cl)C(=O)c1ccccc1	Mcl1-Noxa inh 64
Cc1cc(C)n2nc(C(=O)NNC(=O)c3ccc(Cl)cc3)nc2n1	p47phox inh 36 (no result: Mcl-1 Bim block)
COc1ccc(C(=O)O)cc1S(=O)(=O)NCCN(C)C	none (no result: Mcl-1 Bim block)
O=C(c1cc(-c2ccco2)on1)N1CCN(c2ccccc2)CC1	none
Cc1ccc2nc(NC(=O)CC3Oc4ccccc4NC3=O)sc2c1 (stereo not given)	none (no result: Mcl-1 Bim block)
COc1ccc(C2C(C(=O)c3ccccc3)=C(C)Nc3nc4ccccc4n32)cc1OC (stereo not given)	p47phox inh 34
Cc1cc(C)n2nc(C(=O)Nc3ccc4c(c3)OCO4)nc2n1	Mcl1-Noxa inh 54
Cc1ccc(C(=O)/C=C/c2cn(CN3CCN(C)CC3)c3ccccc23)cc1	none
N#Cc1c(-c2cccnc2)c2c([nH]c1=S)CCCC2	p47phox inh 33.4
CCN(CC)C(=O)C1CCCN(Cc2ccccc2)C1 (stereo not given)	14-3-3 Bad PPI 80
CCN(CC)c1ccc(/C=C2\CCC(/C=C(\C#N)C(=O)Nc3ccccc3F)=C2N2CCOCC2)cc1	p47phox inh 120
Cc1ccc(CSc2nccc(-c3c(C)nc4ccccn34)n2)cc1	none (no result: Mcl-1 Bim block)
Cn1cc(/C=C/C(=O)c2ccccc2)c2ccccc21	14-3-3 Bad PPI 91 (no result: Mcl-1 Bim block)
O=C(O)c1ccc(N/N=C/c2ccc(OC(=O)c3cccc(Cl)c3)cc2)cc1	Mcl1-Noxa inh 91.6 (no result: Mcl-1 Bim block)
O=C(COc1ccccc1)NCC(=O)N/N=C/c1ccc(O)cc1O	none (no result: Mcl-1 Bim block)
Cc1ccc(C(=O)OCC(=O)Nc2ccc3c(c2)OCO3)cc1S(=O)(=O)N1CCOCC1	none
CC1(C)CCCN(C(=O)c2coc(=O)c(Br)c2)C1	Mcl1-Noxa inh 79.0
COC(=O)C1(Cc2ccc(O)c(CC3OC3(C)C)c2)OC(=O)C(O)=C1c1ccc(O)cc1 (stereo not given)	eIF4E 4G PPI 96 (no result: Mcl-1 Bim block)
